Values joined by “and” are separate entries in the source; they are usually repeats but may differ in a detail not shown here. Identical values can stand only once. Results filed as inconclusive are left out. Some compounds were tested as several samples or in several runs, with calls that do not always agree. Active and inactive are the calls of the source. The calls were made as follows: active = hit-call score of the fitted dose curve at least 0.9, where 1 is the maximum; inconclusive = response in the unintended direction; inactive = score below 0.9.
Legend:
[1] = TOX21_p53_BLA_p2_viability: Viability Assessment in the Tox21 HCT-116 p53 Agonism Beta-lactamase Assay, Phase 2 (AID 2283591);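 also: compound exposure lasted 16 h at 37 °C; actives lower the ATP signal meaning cytotoxicity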
Outline: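 HCT-116 p53-bla cells (4000/well) rested 5 h at 37C, then received compounds in DMSO (217-fold dilution) for 16 h at 37C, 5% CO2. After the CCF4 read, CellTiter-Glo was added; ATP luminescence was read after 30 min at room temperature.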

[2] = TOX21_p53_BLA_p3_viability: Viability Assessment in the Tox21 HCT-116 p53 Agonism Beta-lactamase Assay, Phase 3 (AID 2283593);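 also: cells exposed to compound for 16 h before reading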
Outline: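 HCT-116 cells (4000/well) rested 5 h at 37C, then got DMSO compounds by pin tool (217-fold dilution) for 16 h at 37C, 5% CO2. After the bla read, CellTiter-Glo was added and luminescence read at 30 min, room temperature.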

[3] = target: Cellular tumor antigen p53 (Homo sapiens) (UniProt P04637); assay: TOX21_p53_BLA_p3_ratio: Tox21 HCT-116 p53 Agonism Beta-lactamase Assay, Ratio, Phase 3 (AID 2283596)
Cellular tumor antigen p53 (Homo sapiens), sequence (P04637 whole entry, looked up): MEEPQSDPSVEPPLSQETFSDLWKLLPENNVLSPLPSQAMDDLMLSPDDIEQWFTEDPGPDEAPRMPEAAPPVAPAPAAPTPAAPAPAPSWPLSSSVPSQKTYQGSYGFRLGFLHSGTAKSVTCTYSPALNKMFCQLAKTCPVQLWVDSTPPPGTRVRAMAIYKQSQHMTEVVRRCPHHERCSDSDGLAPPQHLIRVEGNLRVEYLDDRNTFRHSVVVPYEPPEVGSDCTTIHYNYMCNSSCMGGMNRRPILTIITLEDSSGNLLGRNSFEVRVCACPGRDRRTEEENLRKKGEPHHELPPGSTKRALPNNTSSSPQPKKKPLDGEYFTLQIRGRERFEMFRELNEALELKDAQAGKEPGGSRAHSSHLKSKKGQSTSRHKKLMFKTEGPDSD
Outline: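 HCT116 p53-bla cells (4000/well) given compound in DMSO (217-fold dilution) after 5 h, incubated 16 h at 37C. CCF4-AM substrate 2 h at room temperature; 460/530 nm emission ratio, gain fitted against DMSO.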

[4] = TOX21_p53_BLA_p4_viability: Viability Assessment in the Tox21 HCT-116 p53 Agonism Beta-lactamase Assay, Phase 4 (AID 2283597);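 also: hits lower the luminescence signal meaning cytotoxicity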
Outline: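 Luminescent ATP readout (CellTiter-Glo, 30 min, room temperature) in the same wells as the p53 bla ratio. HCT116 cells were treated for 16 h at 37C with DMSO-dissolved compounds.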

[5] = TOX21_p53_BLA_p5_viability: Viability Assessment in the Tox21 HCT-116 p53 Agonism Beta-lactamase Assay, Phase 5 (AID 2283600)
Outline: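 Seeded cells (4000/well) settle 5 h before compound addition. Plates then incubate 16 h at 37C, receive FRET substrate for 2 h, and finally CellTiter-Glo, with luminescence measured after a 30 min room-temperature incubation.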

[6] = target: Cellular tumor antigen p53 (Homo sapiens) (UniProt P04637); assay: TOX21_p53_BLA_p5_ratio: Tox21 HCT-116 p53 Agonism Beta-lactamase Assay, Ratio, Phase 5 (AID 2283599)
Outline: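 HCT-116 cells carrying a p53-inducible beta-lactamase reporter were seeded at 4000 cells/well and dosed after 5 h with compound in DMSO (217-fold dilution). After 16 h at 37C, CCF4-AM substrate was added for 2 h, and the 460/530 nm emission ratio was scored as gain-of-signal versus DMSO.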

[7] = target: Cellular tumor antigen p53 (Homo sapiens) (UniProt P04637); assay: TOX21_p53_BLA_p4_ratio: Tox21 HCT-116 p53 Agonism Beta-lactamase Assay, Ratio, Phase 4 (AID 2283601)
Outline: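 HCT116 cells carrying an inducible beta-lactamase reporter were plated at 4000 cells/well, rested 5 h, then exposed to compounds in DMSO (217-fold dilution) for 16 h at 37C. CCF4-AM substrate was loaded 2 h at room temperature; 460/530 nm emission ratio scored gain-of-signal versus DMSO.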

PGR (gene 5241) = PGR (gene 5241) (UniProt P06401); assay: TOX21_PR_BLA_Followup_Antagonist_ratio: Tox21 HEK293 Progesterone Receptor (PR) Antagonism Beta-lactamase Follow-Up Assay, Ratio (AID 2283934)
PGR (gene 5241), sequence (P06401 whole entry, looked up): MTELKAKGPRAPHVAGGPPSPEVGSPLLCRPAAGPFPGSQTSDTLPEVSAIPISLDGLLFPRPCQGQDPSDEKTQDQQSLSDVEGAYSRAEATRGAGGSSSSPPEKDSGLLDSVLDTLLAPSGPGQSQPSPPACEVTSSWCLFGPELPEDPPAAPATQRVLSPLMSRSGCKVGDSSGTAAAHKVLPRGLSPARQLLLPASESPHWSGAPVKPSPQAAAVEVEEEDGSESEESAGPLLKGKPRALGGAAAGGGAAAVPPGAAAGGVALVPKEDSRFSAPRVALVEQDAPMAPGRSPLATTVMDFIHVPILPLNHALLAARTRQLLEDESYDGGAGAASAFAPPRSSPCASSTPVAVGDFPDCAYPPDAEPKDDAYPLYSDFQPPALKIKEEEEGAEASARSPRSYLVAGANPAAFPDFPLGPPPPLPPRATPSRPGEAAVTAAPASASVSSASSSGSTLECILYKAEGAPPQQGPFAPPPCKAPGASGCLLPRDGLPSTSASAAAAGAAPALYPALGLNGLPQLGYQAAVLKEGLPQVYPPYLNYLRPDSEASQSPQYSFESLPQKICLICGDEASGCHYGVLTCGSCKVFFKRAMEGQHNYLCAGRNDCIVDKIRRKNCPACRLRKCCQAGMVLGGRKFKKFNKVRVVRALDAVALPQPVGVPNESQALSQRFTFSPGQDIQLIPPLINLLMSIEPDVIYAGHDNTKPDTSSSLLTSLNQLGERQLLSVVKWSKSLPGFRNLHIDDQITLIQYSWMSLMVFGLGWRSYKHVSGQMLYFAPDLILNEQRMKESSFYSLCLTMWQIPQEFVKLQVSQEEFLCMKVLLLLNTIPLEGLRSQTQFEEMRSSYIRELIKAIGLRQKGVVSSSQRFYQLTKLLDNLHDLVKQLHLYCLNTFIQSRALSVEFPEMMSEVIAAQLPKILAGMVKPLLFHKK
Outline: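 PR-UAS-bla HEK293T cells in medium with 2% charcoal-stripped FBS were treated with compounds plus 1 nM (final) promegestone (R5020) for 16 hr at 37C. LiveBLAzer B/G FRET substrate was then added for 2 h at room temperature; signal is cleaved/uncleaved substrate ratio versus DMSO.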

[8] = TOX21_PR_BLA_Followup_Agonist_viability: Viability Assessment in the Tox21 HEK293 Progesterone Receptor (PR) Agonism Beta-lactamase Follow-Up Assay (AID 2283935);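 also: signal loss means lower viability so actives are cytotoxic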
Outline: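 PR-UAS-bla HEK293T cells in 2% charcoal-stripped FBS medium, compound added after 6 hr plating, 16 hr at 37C/5% CO2. After bla FRET read, CellTiter-Glo added; luminescence read after 30 min at room temperature; signal loss marks cytotoxicity.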

[9] = TOX21_PR_LUC_Followup_Antagonist_viability: Viability Assessment in the Tox21 HEK293 Progesterone Receptor (PR) Antagonism Luciferase Follow-Up Assay (AID 2283940)
Outline: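 HEK293-PR-A-luc cells, precultured 5 days in assay medium with 10% charcoal-stripped FBS, were seeded at 3,000 cells/well, treated with compounds in DMSO for 16 h at 37C, and viability was read as cellular ATP by CellTiter-Glo luminescence.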

Measured: AC50

CNC(C)Cc1ccccc1OC (centres undefined)
inactive: [1] | [2] | [3] | [4] | [5]

C[C@]12C/C(=C/O)C(=O)C[C@@H]1CC[C@@H]1[C@@H]2CC[C@@]2(C)[C@H]1CC[C@]2(C)O
active: [2] 66.6 µM | [4] 52.8 µM and 34.6 µM | [5] 71.4 µM | [7] 42.4 µM
inactive: [1] | [2] | [3] | [6] | [5] | [7] | PGR (gene 5241) | [8] | [9]

CCOP(=O)(OCC)SCCSCC (tested in a mixture with another compound)
inactive: [1] | [2] | [3] | [4] | [6] | [7]

— PubChem BioAssay (EPA / NIEHS)
